# Measured values: PubChem BioAssay (EPA / NIEHS)
# The source made the active and inactive calls. The calls were made as follows: active = hit-call score of the fitted dose curve at least 0.9, where 1 is the maximum; inactive = score below 0.9.
# Columns and labels:
# [1] = target: Transcription factor E2F1 (Homo sapiens) (UniProt Q01094); experiment: ATG_E2F_CIS: Attagene CIS-FACTORIAL HepG2 Assay for human E2F Transcription Factor 1 (AID 2282935); conditions: HepG2 Attagene cis-reporter, E2F reporter RNA transcripts; actives raise or lower the signal
# Transcription factor E2F1 (Homo sapiens), sequence (Q01094 whole entry, looked up): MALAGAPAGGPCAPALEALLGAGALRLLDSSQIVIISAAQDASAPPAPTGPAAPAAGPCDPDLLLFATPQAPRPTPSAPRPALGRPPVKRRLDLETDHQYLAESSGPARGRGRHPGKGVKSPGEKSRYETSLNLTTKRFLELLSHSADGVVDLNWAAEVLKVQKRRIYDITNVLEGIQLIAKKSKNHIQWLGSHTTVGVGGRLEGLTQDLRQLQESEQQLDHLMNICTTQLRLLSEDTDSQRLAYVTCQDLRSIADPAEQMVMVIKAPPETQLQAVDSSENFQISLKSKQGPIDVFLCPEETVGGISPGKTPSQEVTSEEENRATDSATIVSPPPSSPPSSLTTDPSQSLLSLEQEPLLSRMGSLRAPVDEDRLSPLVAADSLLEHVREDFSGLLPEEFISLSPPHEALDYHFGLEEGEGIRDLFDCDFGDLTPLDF
# Method in brief: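 Gain or loss of reporter transcript, fitted against DMSO, reflects E2F1-driven transcription. Transiently transfected HepG2 dosed 24 h before RNA isolation. Quantified by fluorescent RT-PCR products separated by capillary electrophoresis.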
# [2] = ATG_E_Box_CIS: Attagene CIS-FACTORIAL HepG2 Assay for human Enhancer Box (E-box) (AID 2282936); conditions: HepG2 E-box cis-reporter transcription, actives raise or lower the signal
# Method in brief: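 E-box-driven reporter transcripts measured in transiently transfected HepG2 after 24 h exposure: RNA reverse-transcribed, PCR-amplified, fluorescently labelled, digested and resolved by capillary electrophoresis. Gain or loss relative to DMSO.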
# [3] = ATG_EGR_CIS: Attagene CIS-FACTORIAL HepG2 Assay for human Early Growth Response 1 (EGR1) (AID 2282938); conditions: HepG2 Attagene CIS-FACTORIAL EGR reporter mRNA; actives raise or lower the signal
# Method in brief: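 After a 24 h treatment of transiently transfected HepG2 cells, total RNA was reverse-transcribed and reporter sequences PCR-amplified, labelled and run on capillary electrophoresis. Reporters sit under cis-regulatory promoters sensing endogenous factors.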
# [4] = ATG_M_19_CIS: Attagene CIS-FACTORIAL HepG2 Assay for M19 Transcription Factor (Internal Marker) (AID 2282939); conditions: HepG2 Attagene CIS-FACTORIAL M19 internal marker reporter; actives raise or lower the signal
# Method in brief: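 Transfect HepG2 with MRTU reporter library → dose chemical, 24 h → isolate total RNA, reverse-transcribe with oligo(dT) → PCR, 6-FAM label, HpaI cut (2 h, 37 C) → capillary electrophoresis. Bidirectional fit vs DMSO.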
# [5] = ATG_ERE_CIS: Attagene CIS-FACTORIAL HepG2 Assay for Estrogen Response Element (ERE) (AID 2282940); conditions: HepG2 ERE cis-reporter, Attagene RNA transcript; actives raise or lower the signal
# Method in brief: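 Transient MRTU transfection of human HepG2; cis-element promoters; 24 h dosing; total RNA → RT (oligo dT) → PCR → 6-FAM primer extension → HpaI digest → CE fluorescence. Bidirectional fit, DMSO baseline.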
# [6] = ATG_Ets_CIS: Attagene CIS-FACTORIAL HepG2 Assay for human Erythroblast Transformation Specific (ETS) (AID 2282941); conditions: HepG2 ETS cis-reporter transcription, actives raise or lower the signal
# Method in brief: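 Cis-regulated reporter mRNA induction in HepG2 (transient transfection), 24 h exposure, RT-PCR plus capillary electrophoresis detection; DMSO serves as negative control and baseline.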
# [7] = target: Hepatocyte nuclear factor 3-beta (Homo sapiens) (UniProt Q9Y261); experiment: ATG_FoxA2_CIS: Attagene CIS-FACTORIAL HepG2 Assay for human Forkhead box A2 (FOXA2) (AID 2282942); conditions: HepG2 cis-reporter transcription factor activity, 24 h; actives raise or lower the signal
# Hepatocyte nuclear factor 3-beta (Homo sapiens), sequence (Q9Y261 whole entry, looked up): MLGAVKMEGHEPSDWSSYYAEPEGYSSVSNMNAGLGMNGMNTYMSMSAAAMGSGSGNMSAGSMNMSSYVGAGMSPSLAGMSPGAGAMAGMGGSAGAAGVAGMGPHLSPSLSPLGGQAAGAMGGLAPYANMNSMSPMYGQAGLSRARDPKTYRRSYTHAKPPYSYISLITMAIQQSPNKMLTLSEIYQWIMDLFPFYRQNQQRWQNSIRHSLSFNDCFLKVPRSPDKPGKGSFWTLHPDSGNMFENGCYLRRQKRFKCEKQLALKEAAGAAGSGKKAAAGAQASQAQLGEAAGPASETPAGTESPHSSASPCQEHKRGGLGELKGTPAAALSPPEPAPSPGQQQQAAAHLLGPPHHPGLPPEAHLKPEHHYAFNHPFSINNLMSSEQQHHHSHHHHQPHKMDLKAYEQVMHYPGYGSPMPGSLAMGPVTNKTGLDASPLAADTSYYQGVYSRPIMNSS
# Method in brief: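 24 h dosing of HepG2 bearing cis-reporter constructs; mRNA readout by RT-PCR/CE fluorescence; bidirectional fit, DMSO baseline.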
# [8] = ATG_FoxO_CIS: Attagene CIS-FACTORIAL HepG2 Assay for human Forkhead box O (FoxO) (AID 2282943); conditions: HepG2 Attagene cis-reporter, FoxO element, mRNA; actives raise or lower the signal
# Method in brief: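 Endogenous transcription factor activity read from multiplexed cis-promoter reporter transcripts in transiently transfected HepG2, 24 h after dosing. Reporter RNA measured via RT-PCR plus capillary electrophoresis of FAM-labeled products; gain or loss relative to DMSO.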
# [9] = ATG_GATA_CIS: Attagene CIS-FACTORIAL HepG2 Assay for human GATA Binding Protein (AID 2282944); conditions: HepG2 GATA cis-element reporter, Attagene multiplex mRNA; actives raise or lower the signal
# Method in brief: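 Transient MRTU transfection, HepG2, 24 h compound exposure. Total RNA → oligo(dT) RT → PCR → 6-FAM primer extension → HpaI cut → CE. Bidirectional fit vs DMSO.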
# [10] = ATG_GLI_CIS: Attagene CIS-FACTORIAL HepG2 Assay for human Zinc Finger Protein GLI1 (AID 2282945); conditions: HepG2, Attagene cis-factorial reporter mRNA, GLI element; actives raise or lower the signal
# Method in brief: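 Bidirectional curve fits relative to DMSO, using reporter mRNA levels from RT-PCR plus capillary electrophoresis. Cells were HepG2 transiently carrying cis-regulated reporter constructs, harvested 24 h after dosing.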
# [11] = target: Bile acid receptor (Homo sapiens) (UniProt Q96RI1); experiment: ATG_IR1_CIS: Attagene CIS-FACTORIAL HepG2 Assay for human Nuclear Receptor Subfamily 1 Group H Member 4 (NR1H4), IR1 submotif (AID 2282946); conditions: IR1 reporter transcription, actives raise or lower the signal
# Bile acid receptor (Homo sapiens), sequence (Q96RI1 whole entry, looked up): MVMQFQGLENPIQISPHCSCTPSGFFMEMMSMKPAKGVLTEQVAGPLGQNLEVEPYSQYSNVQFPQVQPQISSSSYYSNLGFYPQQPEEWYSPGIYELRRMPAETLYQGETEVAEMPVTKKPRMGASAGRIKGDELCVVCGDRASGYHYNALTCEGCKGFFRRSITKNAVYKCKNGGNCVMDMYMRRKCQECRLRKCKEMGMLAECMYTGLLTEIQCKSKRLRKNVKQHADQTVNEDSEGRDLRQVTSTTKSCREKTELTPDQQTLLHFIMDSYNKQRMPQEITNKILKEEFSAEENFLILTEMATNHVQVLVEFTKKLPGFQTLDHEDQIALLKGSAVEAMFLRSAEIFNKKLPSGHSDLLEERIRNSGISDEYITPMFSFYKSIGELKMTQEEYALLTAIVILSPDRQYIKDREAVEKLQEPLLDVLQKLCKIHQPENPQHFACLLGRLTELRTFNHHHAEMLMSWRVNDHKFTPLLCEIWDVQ
# Method in brief: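 HepG2 cells transiently transfected with multiplexed cis-element reporter units read endogenous transcription factor activity. After 24 h compound exposure, reporter mRNA was quantified by RT-PCR, fluorescent labelling, HpaI digestion and capillary electrophoresis; bidirectional fitting versus DMSO baseline.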
# [12] = ATG_GRE_CIS: Attagene CIS-FACTORIAL HepG2 Assay for human Glucocorticoid Response Elements (GRE) (AID 2282947); conditions: HepG2 GRE cis-reporter, Attagene multiplex mRNA; actives raise or lower the signal
# Method in brief: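 Reporter transcripts read by RT-PCR with capillary electrophoresis fluorescence after a 24 h chemical exposure of HepG2 cells transiently transfected with multiple cis-element reporter units. Gain or loss fitted against DMSO.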
# [13] = ATG_ISRE_CIS: Attagene CIS-FACTORIAL HepG2 Assay for human Interferon Regulatory Factor 1 (IRF1) binding to an Interferon-Stimulated Response Element (ISRE) (AID 2282948); conditions: HepG2 ISRE cis-reporter (Attagene), mRNA transcription readout; actives raise or lower the signal
# Method in brief: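 Multiplexed mRNA reporter readout in human liver HepG2 cells: cis-element-driven reporters transfected, compound added for 24 h, transcripts amplified, fluorescently labelled and sized by capillary electrophoresis; curve fitting bidirectional against DMSO.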
# [14] = ATG_M_32_CIS: Attagene CIS-FACTORIAL HepG2 Assay for M32 Transcription Factor (Internal Marker) (AID 2282949); conditions: HepG2 Attagene cis-factorial M32 reporter, mRNA; actives raise or lower the signal;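 also: background control marker of the multiplexed CIS panel rather than a real target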
# Method in brief: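 HepG2 transfectants (cis-regulated reporter transcription units) dosed 24 h. Reporter mRNA by RT-PCR plus CE, analysed as gain or loss relative to DMSO.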
# [15] = ATG_M_06_CIS: Attagene CIS-FACTORIAL HepG2 Assay for M06 Transcription Factor (Internal Marker) (AID 2282950); conditions: HepG2 Attagene CIS-FACTORIAL M06 internal marker reporter; actives raise or lower the signal
# Method in brief: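 Read-out is fluorescence of labelled reporter cDNA fragments resolved by capillary electrophoresis after RT-PCR. Cells: HepG2 carrying transfected cis-promoter reporter units, treated 24 h. Gain or loss of signal fitted relative to DMSO.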
# [16] = target: Hypoxia-inducible factor 1-alpha (Homo sapiens) (UniProt Q16665); experiment: ATG_HIF1a_CIS: Attagene CIS-FACTORIAL HepG2 Assay for human Hypoxia Inducible Factor 1 (HIF1A) (AID 2282951); conditions: HepG2 Attagene cis-factorial HIF1a reporter transcription; actives raise or lower the signal
# Hypoxia-inducible factor 1-alpha (Homo sapiens), sequence (Q16665 whole entry, looked up): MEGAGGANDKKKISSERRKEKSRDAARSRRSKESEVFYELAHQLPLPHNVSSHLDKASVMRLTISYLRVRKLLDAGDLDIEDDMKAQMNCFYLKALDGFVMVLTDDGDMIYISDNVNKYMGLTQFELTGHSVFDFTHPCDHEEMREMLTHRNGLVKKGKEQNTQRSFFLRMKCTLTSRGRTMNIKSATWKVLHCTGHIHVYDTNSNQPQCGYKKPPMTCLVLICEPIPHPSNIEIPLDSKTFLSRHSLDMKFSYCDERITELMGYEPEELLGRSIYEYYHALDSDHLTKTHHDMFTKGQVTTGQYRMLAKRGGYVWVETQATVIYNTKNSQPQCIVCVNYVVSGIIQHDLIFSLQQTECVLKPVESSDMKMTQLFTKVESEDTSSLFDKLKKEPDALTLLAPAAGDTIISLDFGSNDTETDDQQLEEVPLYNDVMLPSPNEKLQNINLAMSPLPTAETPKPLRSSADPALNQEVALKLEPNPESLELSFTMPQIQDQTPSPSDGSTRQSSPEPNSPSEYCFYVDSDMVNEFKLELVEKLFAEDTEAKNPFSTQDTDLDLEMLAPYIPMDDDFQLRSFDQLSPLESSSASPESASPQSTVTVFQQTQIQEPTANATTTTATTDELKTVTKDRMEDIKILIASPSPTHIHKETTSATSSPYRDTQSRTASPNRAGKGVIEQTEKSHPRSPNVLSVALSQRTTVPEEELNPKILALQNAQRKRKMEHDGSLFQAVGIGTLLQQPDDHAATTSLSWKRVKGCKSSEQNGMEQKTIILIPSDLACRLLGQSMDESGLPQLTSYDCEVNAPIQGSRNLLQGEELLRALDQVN
# Method in brief: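 After 24 h chemical exposure of reporter-transfected HepG2 cells, reporter cDNA was PCR-amplified, labelled by 6-FAM primer extension (2 min 95 C, 20 s 68 C, 10 min 72 C), HpaI-cut (2 h, 37 C) and analysed by CE.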
# [17] = target: Hepatocyte nuclear factor 6 (Homo sapiens) (UniProt Q9UBC0); experiment: ATG_HNF6_CIS: Attagene CIS-FACTORIAL HepG2 Assay for human Hepatocyte Nuclear Factor 6 (HNF6) (AID 2282952); conditions: HepG2 Attagene cis-factorial HNF6 reporter transcription; actives raise or lower the signal
# Hepatocyte nuclear factor 6 (Homo sapiens), sequence (Q9UBC0 whole entry, looked up, the tested form may be a part): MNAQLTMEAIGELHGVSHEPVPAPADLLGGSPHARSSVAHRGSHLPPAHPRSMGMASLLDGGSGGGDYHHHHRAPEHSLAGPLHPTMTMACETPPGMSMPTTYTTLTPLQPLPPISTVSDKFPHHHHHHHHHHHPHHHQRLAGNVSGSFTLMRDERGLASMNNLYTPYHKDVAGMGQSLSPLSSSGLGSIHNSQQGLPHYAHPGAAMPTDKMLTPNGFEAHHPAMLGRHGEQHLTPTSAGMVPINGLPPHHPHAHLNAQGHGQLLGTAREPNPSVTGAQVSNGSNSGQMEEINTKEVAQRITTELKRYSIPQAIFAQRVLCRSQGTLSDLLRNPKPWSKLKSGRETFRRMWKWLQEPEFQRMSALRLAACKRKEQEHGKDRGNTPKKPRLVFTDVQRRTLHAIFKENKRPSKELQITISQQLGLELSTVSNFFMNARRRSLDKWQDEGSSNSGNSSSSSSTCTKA
# Method in brief: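 Using cis-element reporters in HepG2 liver cells, the assay tracks endogenous factor-driven transcription 24 h post-dosing. Signal comes from 6-FAM-labelled, HpaI-digested RT-PCR fragments, with gain or loss scored against DMSO.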
# [18] = target: Heat shock factor protein 1 (Homo sapiens) (UniProt Q00613); experiment: ATG_HSE_CIS: Attagene CIS-FACTORIAL HepG2 Assay for human Heat Shock Transcription Factor 1 (HSE) (AID 2282953); conditions: HepG2 HSE cis-reporter, Attagene RNA transcription; actives raise or lower the signal
# Heat shock factor protein 1 (Homo sapiens), sequence (Q00613 whole entry, looked up): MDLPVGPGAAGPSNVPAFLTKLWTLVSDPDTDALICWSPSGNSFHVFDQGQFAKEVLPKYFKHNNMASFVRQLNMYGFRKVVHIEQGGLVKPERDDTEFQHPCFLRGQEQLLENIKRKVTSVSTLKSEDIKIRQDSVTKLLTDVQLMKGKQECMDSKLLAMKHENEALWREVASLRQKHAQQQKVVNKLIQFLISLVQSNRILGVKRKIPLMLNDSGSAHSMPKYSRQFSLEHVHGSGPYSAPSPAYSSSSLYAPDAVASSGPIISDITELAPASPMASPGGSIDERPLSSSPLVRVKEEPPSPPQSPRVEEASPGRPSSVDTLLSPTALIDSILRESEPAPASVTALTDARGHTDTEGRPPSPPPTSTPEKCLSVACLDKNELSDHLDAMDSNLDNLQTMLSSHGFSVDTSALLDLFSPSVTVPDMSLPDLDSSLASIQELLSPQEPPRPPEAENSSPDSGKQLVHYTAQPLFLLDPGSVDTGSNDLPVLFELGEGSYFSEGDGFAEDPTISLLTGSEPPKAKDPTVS
# Method in brief: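 HepG2, transient MRTU transfection, cis-promoter reporters (endogenous TF activity). 24 h compound. RNA → oligo(dT) RT → PCR → 6-FAM primer extension → HpaI cut → CE. Bidirectional fit vs DMSO.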
# [19] = ATG_MRE_CIS: Attagene CIS-FACTORIAL HepG2 Assay for human Metal Responsive Element (MRE) (AID 2282954); conditions: HepG2 MRE cis-reporter transcription, Attagene multiplex; actives raise or lower the signal
# Method in brief: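 Endogenous MRE-dependent transcription read as reporter mRNA in transiently transfected human HepG2 cells at 24 h. RNA reverse-transcribed, PCR-amplified, labelled and resolved by capillary electrophoresis; gain or loss relative to DMSO.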
# [20] = ATG_M_61_CIS: Attagene CIS-FACTORIAL HepG2 Assay for M61 Transcription Factor (Internal Marker) (AID 2282937); conditions: HepG2 Attagene CIS-FACTORIAL M61 internal marker reporter; actives raise or lower the signal
# Method in brief: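 Transfect HepG2 with MRTUs; dose 24 h; isolate RNA; reverse-transcribe with DNase I treatment; PCR-amplify, FAM-label and cut with HpaI for 2 h at 37 C; resolve by CE. Bidirectional fitting against DMSO.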
compound,measurement,setting,value
FC(F)(F)C(F)(F)CNCC(F)(F)C(F)(F)F,outcome,[1],inactive
same,outcome,[2],inactive
same,outcome,[3],inactive
same,outcome,[4],inactive
same,outcome,[5],inactive
same,outcome,[6],inactive
same,outcome,[7],inactive
same,outcome,[8],inactive
same,outcome,[9],inactive
same,outcome,[10],inactive
same,outcome,[11],inactive
same,outcome,[12],inactive
same,outcome,[13],inactive
same,outcome,[14],inactive
same,outcome,[15],inactive
same,outcome,[16],inactive
same,outcome,[17],inactive
same,outcome,[18],inactive
same,outcome,[19],inactive
C=CC(F)(F)C(F)(F)C(F)(F)C(F)(F)C(F)(F)C(F)(F)C(F)(F)C(F)(F)C=C,outcome,[1],inactive
same,outcome,[2],inactive
same,outcome,[20],inactive
same,outcome,[3],inactive
same,outcome,[4],inactive
same,AC50,[5],4.46 µM (active)
same,outcome,[6],inactive
same,outcome,[7],inactive
same,outcome,[8],inactive
same,outcome,[9],inactive
same,outcome,[10],inactive
same,outcome,[11],inactive
same,outcome,[12],inactive
same,outcome,[13],inactive
same,outcome,[14],inactive
same,outcome,[15],inactive
same,outcome,[16],inactive
same,outcome,[17],inactive
same,outcome,[18],inactive
same,outcome,[19],inactive
CC(C)(C)C(=O)CC(=O)C(F)(F)C(F)(F)C(F)(F)F,outcome,[1],inactive
same,outcome,[2],inactive
same,outcome,[20],inactive
same,outcome,[3],inactive
same,outcome,[4],inactive
same,outcome,[5],inactive
same,outcome,[6],inactive
same,outcome,[7],inactive
same,outcome,[8],inactive
same,outcome,[9],inactive
same,outcome,[10],inactive
same,outcome,[11],inactive
same,outcome,[12],inactive
same,outcome,[13],inactive
same,outcome,[14],inactive
same,outcome,[17],inactive
same,outcome,[18],inactive
same,outcome,[19],inactive
